Assay results: PubChem BioAssay (Tox21)
Calls of active or inactive are those of the source. Entries that show only a call come without a potency. The call rests on the fitted dose curve; in most records, active means well fitted activation curve with a large enough effect in the signal ratio in the repeat runs (not every such curve was filed as active); inconclusive means weak or mixed curves, or effect the other way; inactive means no such curve, though single readings can be large or run the other way; the % refers to the signal ratio.

What follows are molecules tested against Glucocorticoid receptor (Homo sapiens) (UniProt P04150) (assay: qHTS assay to identify small molecule agonists of the glucocorticoid receptor (GR) signaling pathway (AID 720691)). Settings: GR-bla HeLa, beta-lactamase reporter ratio, 18 h; series mostly up to 62.4 µM.
Sequence of Glucocorticoid receptor (Homo sapiens) (P04150 whole entry, looked up): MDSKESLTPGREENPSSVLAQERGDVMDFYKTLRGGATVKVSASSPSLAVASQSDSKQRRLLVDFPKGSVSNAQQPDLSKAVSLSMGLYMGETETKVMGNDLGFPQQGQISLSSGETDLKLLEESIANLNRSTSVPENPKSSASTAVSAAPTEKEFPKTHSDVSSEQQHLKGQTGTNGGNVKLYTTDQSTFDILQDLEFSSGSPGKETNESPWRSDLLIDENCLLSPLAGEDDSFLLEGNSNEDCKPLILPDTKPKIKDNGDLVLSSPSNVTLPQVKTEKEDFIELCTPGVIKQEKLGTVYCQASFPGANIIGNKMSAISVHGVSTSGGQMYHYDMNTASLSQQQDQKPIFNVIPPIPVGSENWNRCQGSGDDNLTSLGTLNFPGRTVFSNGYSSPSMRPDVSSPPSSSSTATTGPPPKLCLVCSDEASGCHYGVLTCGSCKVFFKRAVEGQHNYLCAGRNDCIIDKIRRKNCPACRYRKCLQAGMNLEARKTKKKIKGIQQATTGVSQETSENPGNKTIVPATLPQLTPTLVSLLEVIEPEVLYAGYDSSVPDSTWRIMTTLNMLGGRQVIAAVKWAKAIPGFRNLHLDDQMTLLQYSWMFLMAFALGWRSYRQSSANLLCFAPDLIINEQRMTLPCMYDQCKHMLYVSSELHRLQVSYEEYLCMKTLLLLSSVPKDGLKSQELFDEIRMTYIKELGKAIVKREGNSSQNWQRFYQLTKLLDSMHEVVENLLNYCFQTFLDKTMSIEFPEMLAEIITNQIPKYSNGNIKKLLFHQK
Description: U.S. Tox21 Program National Center for Advancing Translational Sciences [NCATS] NIH Chemical Genomics Center [NCGC] U.S. Environmental Protection Agency [EPA] National Institutes of Environmental Health Sciences [NIEHS] National Toxicology Program [NTP] U.S. Food and Drug Administration [FDA] Tox21 Assay Overview: The Glucocorticoid receptor (GR) is one of the members of the nuclear receptor family of ligand-dependent transcription factors. GR plays a critical role in carbohydrate, protein and lipid metabolisms and programmed cell death. CellSensor GR-bla HeLa cell line (Invitrogen) contains a beta-lactamase reporter gene under the control of the glucocorticoid response element stably integrated into HeLa cells, a cervical cancer cell line that expresses glucocorticoid receptor. The activation of the reporter gene under culture conditions can be detected by fluorescence intensity. This cell line has been used to screen the Tox21 10K compound library and to identify the compounds that activate the GR signaling.
Tox21 Assay Protocol Summary: The GR-bla HeLa cells were dispensed at 1500 cells/6 ul/well in 1536-well black wall/clear bottom plates using a Multidrop Combi (ThermoFisher Scientific, Waltham, MA) dispenser. After the assay plates were incubated at a 37 C/5% CO2 incubator for 4 hours, 23 nL of compounds dissolved in DMSO, positive controls or DMSO only was transferred to the assay plate by a pintool station (Kalypsys, San Diego, CA). The plates were incubated at 37 C for 18 hours. After 1 uL of LiveBLAzerTM B/G FRET substrate was added using a Flying Reagent Dispenser (Aurora Discovery, San Diego, CA), the plates were incubated at room temperature for 2 hours, and fluorescence intensity was measured by an Envision plate reader (PerkinElmer, Shelton, CT).
Potency means the concentration at half of the fitted maximal effect.

SMILES	Potency
C#CC(C)(O)CC (stereo not given)	inactive
CC(C)NC(C)Cc1ccc(I)cc1 (stereo not given)	inactive
CC1(C)S[C@@H]2[C@H](N)C(=O)N2[C@H]1C(=O)O	inactive
OC[C@@H](O)[C@H]1O[C@@H]2O[C@@H](C(Cl)(Cl)Cl)O[C@@H]2[C@H]1O	inactive
O=C1OC2(c3cc(Br)c(O)cc3Oc3c2cc(Br)c(O)[c]3[Hg])c2ccccc21 (stereo not given)	inactive
CCNC(C)Cc1cccc(C(F)(F)F)c1 (stereo not given)	inactive
COc1cc(C[C@H](C)N)c(OC)cc1C	inactive
CC(=O)O[C@H]1C[C@H](O[C@H]2[C@@H](O)C[C@H](O[C@H]3[C@@H](O)C[C@H](O[C@H]4CC[C@@]5(C)[C@H](CC[C@@H]6[C@@H]5C[C@@H](O)[C@]5(C)[C@@H](C7=CC(=O)OC7)CC[C@]65O)C4)O[C@@H]3C)O[C@@H]2C)O[C@H](C)[C@H]1O[C@@H]1O[C@H](CO)[C@@H](O)[C@H](O)[C@H]1O	inactive
CC(=O)OCC(=O)[C@H]1CC[C@H]2[C@@H]3CC[C@H]4C[C@H](O)CC[C@]4(C)[C@H]3C(=O)C[C@]12C	inactive
O=C(O)/C=C\C(=O)O	inactive
C=CCC1([C@@H](C)CCC)C(=O)NC(=O)NC1=O	inactive
C[C@@H]([C@H](O)c1ccccc1)N(C)C	inactive
CCc1cc(OC)c(C[C@@H](C)N)cc1OC	inactive
C=C[C@H]1CN2CC[C@H]1C[C@@H]2[C@@H](O)c1ccnc2ccccc12	inactive
CCNCC(O)c1cccc(O)c1 (stereo not given)	inactive
C=CCN(C1=NCCN1)c1c(Cl)cccc1Cl	inactive
Clc1ccc2c(c1)C(c1ccccc1)=NCc1nncn1-2	inactive
C[N+]1([O-])[C@@H]2CC(OC(=O)[C@H](CO)c3ccccc3)C[C@H]1[C@@H]1O[C@@H]12 (stereo not given in full)	inactive
O=P1(N(CCCl)CCCl)NC(OO)CCO1 (stereo not given)	inactive
O=C(O)CCCO	inactive

SMILES	Potency
CNC1(c2ccccc2Cl)CCCCC1=O (stereo not given)	inactive
C/C(=C\c1csc(C)n1)[C@@H]1C[C@@H]2O[C@]2(C)CCC[C@H](C)[C@H](O)[C@@H](C)C(=O)C(C)(C)[C@@H](O)CC(=O)O1	inactive
CCON=O	inactive
CCCCc1ccc(C(=O)O)nc1	inactive
C=CCC1(C(C)CCC)C(=O)N=C(S)NC1=O (stereo not given)	inactive
Cc1nnc2n1-c1ccc(Cl)cc1C(c1ccccc1)=NC2	inactive
CN[C@]1(c2ccccc2Cl)CCCCC1=O	inactive
Cc1cccc(C(C)c2cnc[nH]2)c1C (stereo not given)	inactive
CC(=O)[C@H]1CC[C@H]2[C@@H]3CC[C@@H]4C[C@H](O)CC[C@]4(C)[C@H]3CC[C@]12C	inactive
O=C1CCO1	inactive
CCOc1ccc2c3c1O[C@H]1[C@@H](O)C=C[C@H]4[C@@H](C2)N(C)CC[C@@]341	inactive
CCCCC[C@@H](O)C1C(=O)OC(C)[C@H](O)/C=C/C=C/C=C/C=C/C=C(\C)C(O)C(O)C(O)C[C@H](O)C[C@H](O)C[C@H](O)C[C@H](O)C[C@@H]1O (stereo not given in full)	inactive
C[C@H]1[C@H]2Cc3ccc(O)cc3[C@]1(C)CCN2CCc1ccccc1	inactive
CNC(=O)Oc1ccccc1C(=O)Nc1ccccc1	inactive
CC(=O)[C@@]1(O)CC[C@H]2[C@@H]3CCC4=CC(=O)CC[C@]4(C)C3(F)[C@@H](O)C[C@@]21C (stereo not given in full)	0.19 µM [inconclusive] (active)
c1ccc2c(c1)Sc1ccccc1N2CC1CN2CCC1CC2 (stereo not given)	inactive
C[C@]12CCC(=O)C=C1C=C[C@@H]1[C@@H]2CC[C@@]2(C)[C@H]1CC[C@@]2(O)CCC(=O)O	inactive
CNc1ccc(C(=O)CC(O)CCC(C)C2OC(=O)CC(O)CC(=O)CC(O)CC(O)CC(O)CC(O)CC3(O)CC(O)C(C(=O)OC)C(CC(O[C@@H]4O[C@H](C)[C@@H](O)[C@H](N)[C@@H]4O)/C=C/C=C/C=C/C=C/C=C/C=C/C=C/C2C)O3)cc1 (stereo not given in full)	inactive
CCN(CC)/[N+]([O-])=N/O	inactive
Cc1cc(C)cc(C(=O)OC2C[C@H]3CC[C@@H](C2)N3C)c1 (stereo not given in full)	inactive
